Experimental data published in PubChem BioAssay (NCI).
About 83,000 compounds went through this panel and 20% of them were active in at least one assay; those are over-represented in the sample as a whole.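 Step 1: grow cells in 96-well plates. Step 2: add test compound at a single concentration. Step 3: incubate 48 h. Step 4: record percent growth.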 Calls of active or inactive are those of the source. Rule for the calls: active = growth percent below 10; inactive = the rest.

Experiments:
Test in all cases: NCI-60 one-dose screen, 48 h (100 = growth as untreated, 0 = no growth, -100 = all killed)
Conditions in all cases: 10 µM unless noted
RPMI-8226 leukemia = test system: RPMI-8226 leukemia
OVCAR-8 ovarian = test system: OVCAR-8 ovarian
OVCAR-5 ovarian = test system: OVCAR-5 ovarian
SK-OV-3 ovarian = test system: SK-OV-3 ovarian
IGROV1 ovarian = test system: IGROV1 ovarian
OVCAR-3 ovarian = test system: OVCAR-3 ovarian
HS 578T breast = test system: HS 578T breast
NCI/ADR-RES ovarian = test system: NCI/ADR-RES ovarian
T-47D breast = test system: T-47D breast
BT-549 breast = test system: BT-549 breast
MDA-MB-435 melanoma = test system: MDA-MB-435 melanoma
SW-620 colon = test system: SW-620 colon
MCF7 breast = test system: MCF7 breast
HCT-116 colon = test system: HCT-116 colon
KM12 colon = test system: KM12 colon
HCC-2998 colon = test system: HCC-2998 colon

Measured: growth

C=C1C(=O)O[C@H]2[C@H]1CC/C(COC(=O)c1c[nH]c3ccccc13)=C\CC[C@@]1(C)O[C@@H]21
inactive: SK-OV-3 ovarian 68.9%
active: RPMI-8226 leukemia -27.4% | OVCAR-8 ovarian 5% | OVCAR-5 ovarian -25.3% | IGROV1 ovarian -56.2% | OVCAR-3 ovarian -94.2% | HS 578T breast 3.21% | NCI/ADR-RES ovarian -4.86% | T-47D breast -49.2% | BT-549 breast -37.2% | MDA-MB-435 melanoma -82.9% | SW-620 colon -61.4% | MCF7 breast -52.7% | HCT-116 colon -86.1% | KM12 colon -47.4%

CC(=O)Oc1ccc(O)cc1
inactive: RPMI-8226 leukemia 69.5% | OVCAR-8 ovarian 90% | OVCAR-5 ovarian 115% | SK-OV-3 ovarian 110% | IGROV1 ovarian 107% | OVCAR-3 ovarian 111% | HS 578T breast 105% | NCI/ADR-RES ovarian 91.6% | T-47D breast 118% | BT-549 breast 92.7% | MDA-MB-435 melanoma 106% | SW-620 colon 115% | MCF7 breast 88% | HCT-116 colon 95.3% | KM12 colon 103%

COc1cc(C(=O)Nc2cc(OC)c3ccn(C)c3c2)cc2c1C[C@]1(C)CC[C@@H](O)C(C)(C)[C@H]1O2
active: RPMI-8226 leukemia -31.1% | OVCAR-3 ovarian -14.6% | HS 578T breast -12.5% | BT-549 breast 8.8% | MDA-MB-435 melanoma -36.1% | SW-620 colon 2.19% | MCF7 breast 6.32%
inactive: OVCAR-8 ovarian 24.1% | OVCAR-5 ovarian 55.2% | SK-OV-3 ovarian 15.2% | IGROV1 ovarian 25.2% | NCI/ADR-RES ovarian 13.9% | T-47D breast 19.5% | HCT-116 colon 12.6% | HCC-2998 colon 37.4% | KM12 colon 27%

O=C(O)C(C(=O)O)c1cccc2ccccc12
inactive: RPMI-8226 leukemia 109% | OVCAR-8 ovarian 101% | OVCAR-5 ovarian 110% | SK-OV-3 ovarian 101% | IGROV1 ovarian 111% | OVCAR-3 ovarian 112% | HS 578T breast 102% | T-47D breast 92.7% | BT-549 breast 102% | MDA-MB-435 melanoma 102% | SW-620 colon 99.1% | MCF7 breast 98.1% | HCT-116 colon 102% | HCC-2998 colon 104% | KM12 colon 109%

COc1cc(/C=C/C(=O)/C=C/c2cc3ccc(Cl)cc3n(Cc3ccccc3)c2=O)ccc1O
active: RPMI-8226 leukemia -18.8% | OVCAR-8 ovarian 5.61% | IGROV1 ovarian 3.2% | OVCAR-3 ovarian -46.4% | T-47D breast 2.39% | BT-549 breast -19.2% | MDA-MB-435 melanoma -19.1% | SW-620 colon 3.39% | HCT-116 colon -82.6% | HCC-2998 colon -73.8% | KM12 colon -52.3%
inactive: OVCAR-5 ovarian 19.4% | SK-OV-3 ovarian 37.3% | HS 578T breast 43.5% | NCI/ADR-RES ovarian 15% | MCF7 breast 26.2%

COc1cc2cc(c1Cl)N(C)C(=O)C[C@H](OC(=O)[C@H](C)N(C)C(=O)CCS)C[C@]1(C)O[C@H]1[C@H](C)[C@@H]1C[C@@](O)(NC(=O)O1)[C@H](OC)/C=C/C=C(\C)C2
active: OVCAR-3 ovarian -4.97% | MDA-MB-435 melanoma -16.4% | HCT-116 colon 2.39%
inactive: RPMI-8226 leukemia 24.4% | OVCAR-8 ovarian 13.7% | OVCAR-5 ovarian 44% | SK-OV-3 ovarian 18.7% | IGROV1 ovarian 18.5% | T-47D breast 61.2% | SW-620 colon 18.5% | MCF7 breast 11.4% | KM12 colon 16.1%

Cc1ccc2nc3nc4ccc[nH]c4cc3c2c1
active: MCF7 breast 2.23%
inactive: RPMI-8226 leukemia 49.3% | OVCAR-8 ovarian 99.7% | OVCAR-5 ovarian 90.9% | SK-OV-3 ovarian 89.2% | IGROV1 ovarian 68.2% | OVCAR-3 ovarian 77.6% | HS 578T breast 90.2% | NCI/ADR-RES ovarian 99.9% | T-47D breast 10.3% | BT-549 breast 93.2% | MDA-MB-435 melanoma 106% | SW-620 colon 108% | HCT-116 colon 97.1% | HCC-2998 colon 63.7% | KM12 colon 47.8%

CCOc1ccccc1C(=O)/C=C/c1cc2ccccc2[nH]c1=O
active: RPMI-8226 leukemia -12.1% | OVCAR-8 ovarian 7.43% | OVCAR-5 ovarian 5.93% | IGROV1 ovarian 1.32% | OVCAR-3 ovarian -30.7% | NCI/ADR-RES ovarian -4.24% | T-47D breast 4.65% | BT-549 breast -19.2% | MDA-MB-435 melanoma 5.11% | SW-620 colon 4.2% | MCF7 breast 3.4% | HCT-116 colon -64.7% | HCC-2998 colon -97.6% | KM12 colon -45.3%
inactive: SK-OV-3 ovarian 18.8% | HS 578T breast 60.1%

Cc1cnc(SCc2ccc(Cl)cc2Cl)nc1Nc1ccc(Cl)c(Cl)c1
inactive: RPMI-8226 leukemia 86.7% | OVCAR-8 ovarian 91.9% | OVCAR-5 ovarian 103% | SK-OV-3 ovarian 97.9% | IGROV1 ovarian 82.8% | OVCAR-3 ovarian 99.6% | HS 578T breast 90.8% | NCI/ADR-RES ovarian 95.9% | T-47D breast 68% | BT-549 breast 101% | MDA-MB-435 melanoma 104% | SW-620 colon 102% | MCF7 breast 85.4% | HCT-116 colon 77.3% | HCC-2998 colon 103% | KM12 colon 89.4%

COc1ccc(-c2cc(-c3nnc(SCC(=O)Nc4ccc(C(C)=O)cc4)o3)c3ccccc3n2)cc1
inactive: OVCAR-5 ovarian 71.4% | SK-OV-3 ovarian 17.8% | BT-549 breast 14.8% | MDA-MB-435 melanoma 11.5% | HCC-2998 colon 96.5% | KM12 colon 39.2%
active: RPMI-8226 leukemia -19.8% | OVCAR-8 ovarian -21% | IGROV1 ovarian 9.74% | OVCAR-3 ovarian -20.6% | HS 578T breast -8.38% | T-47D breast 0.593% | SW-620 colon 5.51% | MCF7 breast -15.7% | HCT-116 colon -26.9%
